Screening data as filed in PubChem BioAssay.
The entries come from a sample that favours hits as a whole.
Cycloheximide cs – Cycloheximide Counterscreen for Small Molecule Inhibitors of Shiga Toxin; max response, %; hit rate 12% among 300,000; cell reporter, cycloheximide protein synthesis inhibition counterscreen; AID 2314, 2010; in the data active means max response mostly above about 13%, no sharp cut-off; inactive means mostly below about 14%; further: read at 38.3 µM for the half of the compounds with a filed dose; 0% is about no effect
Giardia FBPA inh – qHTS Assay for Inhibitors of Fructose-1,6-bisphosphate Aldolase from Giardia Lamblia | Potency, µM (titrated, usually from 59.6 µM), inactives show at the highest dose activity, negative = inhibition, most hits filed as inhibitors | hit rate 0.71% among 290,000 | purified Giardia FBPA; further: potency means the concentration at half of the fitted maximal effect; on the % scale 0 is the no-effect control and ±100 the full control effect; nearly all actives have a fitted effect of over 55% in size
Target sequence (A8B2U2 whole entry, looked up): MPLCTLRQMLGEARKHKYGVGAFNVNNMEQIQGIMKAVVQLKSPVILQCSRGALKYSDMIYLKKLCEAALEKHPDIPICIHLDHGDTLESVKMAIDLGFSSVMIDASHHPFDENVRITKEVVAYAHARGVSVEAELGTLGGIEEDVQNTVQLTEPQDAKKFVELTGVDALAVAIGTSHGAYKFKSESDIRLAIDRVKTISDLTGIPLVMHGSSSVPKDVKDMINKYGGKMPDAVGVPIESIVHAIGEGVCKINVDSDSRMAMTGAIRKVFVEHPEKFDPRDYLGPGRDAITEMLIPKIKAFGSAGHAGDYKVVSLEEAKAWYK
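40 nM FBPA preincubated 10 min at RT with compound (up to 57.5 uM final), then substrate plus GAPDH/TPI/NAD/arsenate coupling and diaphorase/resazurin added. Fluorescence read after 20 min at RT, 525/598 nm.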
LmPK inh – qHTS Assay for Inhibitors of Leishmania Mexicana Pyruvate Kinase (LmPK) | Q27686 | AID 1721, 2009 | Potency, µM (top dose mostly 57.5 µM), for the others: at the top dose activity change, negative = inhibition, most hits filed as inhibitors | hit rate 0.37% among 290,000 | purified LmPK, Kinase-Glo ATP luminescence, 1 h; further: potency means the concentration at half of the fitted maximal effect; on the % scale 0 is the no-effect control and ±100 the full control effect
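Purified LmPK (0.1 nM) converted ADP (0.1 mM) to ATP with PEP (0.5 mM) in imidazole buffer pH 7.2 with KCl and MgCl2, 1 h at room temperature. ATP was read by Kinase-Glo luminescence; data normalized to uninhibited and no-enzyme controls.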
Tb PYK inh – qHTS of Trypanosoma Brucei Inhibitors; pyruvate kinase (Trypanosoma brucei), Q57TT1; TbPYK enzyme, Kinase-Glo Plus ATP luminescence, 45 min; Potency, µM (top dose mostly 76.8 µM), for the others: at the highest dose activity, negative = inhibition, usual class: inhibitors; hit rate 0.12% among 410,000; AID 624173, 2012; further: potency means the concentration at half of the fitted maximal effect; on the % scale 0 is the no-effect control and ±100 the full control effect; nearly all actives have a fitted effect of over 50% in size
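Luminescence from Kinase-Glo Plus, added after a 45-minute room-temperature reaction, served as the end-point read-out. The enzyme and substrate were preincubated with compound before ADP (130 uM final) initiated turnover. Concentration-effect curves came from normalized qHTS data.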
Shiga toxin inh – A qHTS for Small Molecule Inhibitors of Shiga Toxin. Vero cells, Shiga toxin protein synthesis inhibition reporter. inhibition, % at 38.7 µM. hit rate 9.2% among 290,000. AID 2315, 2010; in the data active means inhibition mostly above about 28%, no sharp cut-off; inactive means mostly below about 43%; further: 0% is about no effect
RE007 growth inh – qHTS Assay for Inhibitors of the HIV-1 protein Vpr; S. pombe RE007 Vpr strain, BacTiter-Glo ATP luminescence, 24 h; Potency, µM (highest dose often 92.2 µM), for the others: at the top dose activity change, negative = less growth, most hits filed as inhibitors; hit rate 0.21% among 360,000; AID 651644, 2012; active means well fitted falling curve with a large enough effect; inconclusive means small, poorly fitted or top-dose-only effect; inactive means no such curve, though single readings can be large or run the other way; further: potency means the concentration at half of the fitted maximal effect; on the % scale 0 is the no-effect control and ±100 the full control effect; nearly all actives have a fitted effect of over 50% in size
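Fission yeast RE007 carrying one integrated HIV-1 vpr copy, seeded at OD 0.01 in PMG+AL medium with 23 nL pinned compound. Grown 24 h at 30 degrees; viability read by BacTiter-Glo luminescence after 5 min.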
Starred values were filed as active, the others as inactive; u = inconclusive; x = no result given; [ ] = dose if it differs, or a comment. Unless noted, the call rests on the fitted dose curve; in most records, active means well fitted curve in the direction sought with a large enough effect; inconclusive means small, poorly fitted or top-dose-only effect, or another doubt; inactive means no such curve, though single readings can be large; an effect the other way counts as inactive or inconclusive.

SMILES	Cycloheximide cs	Giardia FBPA inh	LmPK inh	Tb PYK inh	Shiga toxin inh	RE007 growth inh
NC(=S)NNc1cccc2cccnc12	19.4*	u	-9.6%	-12.8%	38.7*	-2.7%
Clc1cc(Br)ccc1OCCN1CCOCC1	30.9*	-24.1%	-1.1%	5.7%	48.2	-12.8%
CCN1C(=O)/C(=C/C=C2/CCCN2C)OC1=S	28.1*	-21.9%	-5.6%	0.2%	45.7*	-7.6%
COc1ccc(-n2c(C)nn(CCOc3ccccc3)c2=O)cc1	28.5*	2.8%	-1.0%	-3.2%	57.9*	-5.6%
Cc1ccc(C)c(OCC(=O)N2CCOCC2)c1	3.2	0.1%	1.1%	-7.4%	-2.7	4.2%
CCOc1c(OC)ccc2c3c(c(=O)oc12)CCCC3	0.7	9.2%	0.3%	1.6%	-1.1	-8.6%
c1ccc(COc2ccc(-c3sc(Nc4ccccc4)n[n+]3-c3ccccc3)cc2)cc1	20.1*	u	2.8%	x	34.7*	x
COc1cccc(CNC(=O)c2cc3n(n2)CCCN(Cc2ccc(C)cc2)C3=O)c1OC	x	x	x	-10.8%	x	x
Cc1cc(NS(=O)(=O)c2ccc(N3C(=O)C4C5C=CC(C5)C4C3=O)cc2)nc(C)n1 (centres undefined)	14.4*	2.2%	1.7%	-14.7%	16.1	4.6%
CCC(=O)N1CCN(c2ccc(NC(=O)c3ccc4ccccc4c3)cc2)CC1	8.0	-5.4%	-2.8%	3.9%	21.0	-7.5%
C[C@@H]1CN([C@@H](C)CO)C(=O)CCCn2nncc2CO[C@H]1CN(C)C(=O)C1CC1	x	x	x	9.5%	x	-3.2%
O=C(CNC(=O)c1ccccc1Cl)OCC(=O)N1CCc2ccccc21	41.5*	-2.7%	-2.2%	4.4%	127.0*	27.7%
Cn1c(/C(C#N)=C/c2ccccc2Br)nc2ccccc21	x	x	x	-7.5%	x	x
COc1ccc(C2=NOC(C(=O)N3CCN(c4ccccc4OC)CC3)C2)cc1 (centres undefined)	-5.1	1.1%	0.0%	-1.5%	-11.4	2.4%
CC(/C=N\NC(=O)c1cc(C)oc1C)=C\c1ccccc1	21.9*	-0.2%	-8.8%	0.3%	18.6	-23.1%
CCCc1cc(=O)n2[nH]c(-c3ccc(C)cc3)cc2n1	39.2*	-26.4%	-1.1%	-6.7%	73.4*	6.0%
O=C1CCCN1CCCN=c1c([N+](=O)[O-])nn(-c2ccc(Cl)cc2)n1O	12.8	-6.8%	-4.2%	1.4%	29.0	u
Cc1ccc(-n2c(C)cc(/C=C3/C(=O)NC(=O)N(C)C3=O)c2C)cc1	-3.3	-0.3%	-4.9%	1.5%	15.0	14.7%
CCn1ncc(/C=C/C(=O)NCc2cnn(C)c2C)c1C	-3.7	-0.6%	0.5%	-3.3%	3.1	2.6%
COc1ccccc1C(=O)Oc1ccc(C(C)C)cc1	34.6*	-2.3%	-4.1%	-3.7%	83.8*	7.0%
CCOC(=O)c1ccc(NC(=S)NCc2cccnc2)cc1	12.8*	1.0%	0.3%	-4.0%	16.4	5.6%
CCOC(=O)c1ccc(NC(=O)C2CCCN(c3cnccn3)C2)cc1 (centres undefined)	28.9*	-4.1%	-1.1%	-11.9%	34.0*	-5.6%
CC1CCC2C(=O)N3C(CCC(C)C3c3ccc(-c4ccco4)cc3)C(=O)N2C1c1ccc(-c2ccco2)cc1 (centres undefined)	x	-1.1%[12.9 µM]	x	x	x	x
COCCN(C)C(=O)CCc1nnc(Cc2ccc(-c3ccccc3)cc2)o1	9.9	4.2%	-5.9%	2.3%	-14.5	17.0%
O=C(NC(=C(Cl)Cl)S(=O)(=O)c1ccc(Cl)cc1)c1ccccc1	56.6*	1.1%	10.8%	2.4%	89.6*	-4.0%
SMILES	Cycloheximide cs	Giardia FBPA inh	LmPK inh	Tb PYK inh	Shiga toxin inh	RE007 growth inh
CCn1ccnc1CNC(=O)c1cc(COc2ccc(F)cc2F)on1	5.3	-3.4%	0.3%	-2.8%	23.4	-18.2%
CCCN(CCC)C(=O)c1nn(C)c2c1CSc1ccccc1-2	x	x	x	-1.7%	x	x
CCC(=O)N1CCc2cc(Br)cc(S(=O)(=O)CCC(=O)N3CCN(c4ccc(OC)cc4)CC3)c21	x	x	x	1.5%	x	x
N/C(=N\OC(=O)c1ccco1)c1cccnc1	34.4*	1.8%	-9.8%	1.4%	108.6*	2.0%
O=C(CCS(=O)(=O)c1ccccc1)Nc1ccc2c(c1)OCO2	55.4*	-0.2%	-2.6%	2.1%	112.1*	1.2%
CCOC(=O)COc1ccc2c(C)c(CCN(CC)CC)c(=O)oc2c1Cl	-3.1	-2.3%	x	3.5%	-11.7	x
CCN(CC)c1ccc(-c2nc(-c3ccco3)no2)cc1[N+](=O)[O-]	x	x	x	0.4%	x	x
CCCN1CCC(=O)N([C@H](CSc2ccc(OC)cc2)CC(C)C)CC1	26.8*	1.0%	2.0%	1.0%	71.0*	-8.3%
Cc1cccc(NC(=S)NC(=O)c2ccco2)c1C	31.6	x	-2.8%	-7.9%	14.4	-23.0%
C/C(=N\Nc1cccc2cccnc12)c1ccc[nH]1	40.2*	-12.5%	-15.6%	-7.5%	74.7*	-8.6%
CCOc1ccc(OCCCCn2ccnc2)cc1	25.7*	-21.3%	-7.5%	6.8%	8.3	-8.0%
O=C(/C=C/c1ccccc1Cl)NC1CCCCC1	32.9*	6.2%	-13.8%	-11.8%	26.5*	2.2%
COc1ccc(NC(=O)c2ccc(-n3cccn3)c([N+](=O)[O-])c2)cc1	-0.5	-16.2%	0.1%	2.8%	26.8	10.4%
CCOC(=O)CSc1nc(-c2ccccc2)ns1	20.1	0.4%	2.7%	-27.3%	38.5	-21.0%
c1ccc(COc2ccc(OCCCNC3CCCC3)cc2)cc1	24.9*	-7.1%	-7.8%	-6.5%	53.2	1.2%
O=C(c1ccccc1)C1CC1c1ccccc1 (centres undefined)	x	x	x	2.6%	x	17.8µM*
CCC(=O)N(C)/C=C1\Sc2ccccc2C1=O	29.6*	x	-5.6%	6.1%	148.1*	-4.7%
Cc1cc(NC(=O)COc2ccccc2C)no1	46.2*	1.1%	7.3%	-9.0%	110.2*	24.6%
COc1ccc(N2Cc3ccccc3C2)cc1Cl	22.0*	-12.2%	-11.1%	-1.3%	87.2*	-17.2%
CCOC(=O)C1CCCN(C(=O)c2ccc(NC(=O)c3nsc4ccccc34)cc2)C1 (centres undefined)	x	x	x	0.1%	x	x
CN(Cc1nnc(-c2ccc(F)cc2)o1)c1ccccc1	32.3*	x	-6.5%	1.4%	71.2*	-1.6%
COc1ccc(CCCc2n[nH]c(=S)o2)cc1	2.1	-13.3%	-4.2%	u	-7.1	13.3%
O=c1[nH]c(-c2ccccn2)nc2ccccc12	44.4*	20.6%	-20.2%	2.1%	105.2	-77.8%
Cc1ccc(OCC(=O)Nc2ccon2)c([N+](=O)[O-])c1	41.8*	x	-6.2%	0.5%	84.0*	-17.4%
O=C(NNC(=S)NC(=O)c1ccco1)c1ccc(NC(=O)c2ccccc2)cc1	-8.1	26.1%	11.4%[11.5 µM]	2.2%	-9.4	-6.6%
COc1ccc(NC(=O)Nc2cc(F)ccc2C)cc1	4.0	-6.2%	-0.7%	-0.5%	25.2	3.3%
